Assay results from PubChem BioAssay (NCATS).
Results filed as inconclusive are left out. Unmarked numbers belong to inactive results. Activity calls are given as the source filed them. Calls come from the whole dose curve; as a rule, active = well fitted inhibition curve with a large enough effect; inconclusive = small, poorly fitted or top-dose-only effect; inactive = flat fitted curve, though single readings scatter.

Key:
CRL-7250 = normal cell line; experiment: Cytotoxic Profiling of Annotated Libraries Using Quantitative High-Throughput Screening (AID 1296008); details: Five cell lines viability, CellTiter-Glo ATP luminescence, 48-72 h; max response: active compounds read low; note: potency is the fitted concentration of half-maximal effect; for max response: % is set by controls: 0 for no effect and ±100 for the full control effect
Summary of the method: (§1)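 Cells exposed to compounds for 48 or 72 hr at 37 degrees Celsius. Viability read as ATP-coupled luminescence with CellTiter-Glo after 10 min at room temperature.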

KB-3-1 = experiment: as above; details: Five cell lines viability, CellTiter-Glo ATP luminescence, 48-72 h; max response: active compounds read low
Summary of the method: as §1

NIH3T3 = experiment: as above; details: Five cell lines viability, CellTiter-Glo ATP luminescence, 48-72 h; max response: active compounds read low
Summary of the method: as §1

HEK293T = experiment: qHTS assay to identify novel small-molecules to repurpose for Merkel cell carcinoma treatment (AID 1296009); details: MCC and control cell lines, CellTiter-Glo viability, 72 h; at 44.8 µM (top of the series) unless noted
Summary of the method: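 Cells were incubated with compound for 72 hr at 37 degree celsius before CellTiter-Glo addition. Luminescence was normalized with no-cell wells as full cytotoxicity and DMSO as baseline.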

HEK293 = experiment: Cytotoxic Profiling of Annotated Libraries Using Quantitative High-Throughput Screening (AID 1296008); details: Five cell lines viability, CellTiter-Glo ATP luminescence, 48-72 h; max response: active compounds read low; note: potency is the fitted concentration of half-maximal effect; for max response: % is set by controls: 0 for no effect and ±100 for the full control effect
Summary of the method: as §1

HaCat = experiment: as above; details: Five cell lines viability, CellTiter-Glo ATP luminescence, 48-72 h; max response: active compounds read low
Summary of the method: as §1
Note: nearly all actives have a fitted effect of over 60% in size.

CC1(C)CC[C@]2(C(=O)O)CC[C@]3(C)C(=CCC4[C@@]5(C)C[C@@H](O)[C@H](O)C(C)(C)C5CC[C@]43C)C2C1 (stereo partly drawn)
outcome (CRL-7250): inactive | outcome (KB-3-1): inactive | max response (NIH3T3): 4.86% | outcome (HEK293T): inactive [at 17.4 µM]

CC(=O)SCC(=O)c1ccc(NS(=O)(=O)c2ccc(OCCCN(C)C)cc2)nc1
Potency (HEK293): 7.31 µM (active) | Potency (HaCat): 14.6 µM (active) | Potency (KB-3-1): 8.2 µM (active)

C=C(C(=O)O)C1CCC2(C)CCC(O)C(=C)C2C1 (stereo not drawn)
max response (CRL-7250): -9.49% | max response (HaCat): -10.5% | outcome (KB-3-1): inactive | max response (NIH3T3): -5.34%

C=C1C(=O)O[C@@H]2C[C@H](C)[C@@]3(O)C=C(C(C)=O)[C@]4(CC3C[C@H]12)C(=O)O[C@H]1C[C@@H](C)C(CCC(C)=O)=CC[C@H]14 (stereo partly drawn)
outcome (CRL-7250): inactive | max response (HaCat): -0.117% | outcome (KB-3-1): inactive | max response (NIH3T3): -0.126%

COc1ccc(CCC(=O)c2c(O)cc(O)cc2O[C@@H]2O[C@H](CO)[C@@H](O)[C@H](O)[C@H]2O)cc1
max response (CRL-7250): -5.63% | max response (HaCat): -11.7% | max response (KB-3-1): 8.59% | max response (NIH3T3): -8.41%

C/C1=C\[C@H]2OC(=O)[C@@H](C)[C@@H]2CC/C(C(=O)O)=C/CC1
max response (CRL-7250): -1.29% | max response (HaCat): -0.286% | max response (KB-3-1): -0.178% | max response (NIH3T3): -2.73%

COc1ncc(Nc2ncc([C@@H](C)N3CCN(S(C)(=O)=O)CC3)cc2-c2nc(C)nc(N)n2)cc1F
Potency (HEK293): 0.259 µM (active) | Potency (HaCat): 0.058 µM (active) | Potency (KB-3-1): 9.2 µM (active)

CC(C)C[C@H](CC(=O)NO)C(=O)N[C@H](C(=O)N[C@@H](C)C(=O)NCCN)C(C)(C)C
outcome (CRL-7250): inactive | outcome (KB-3-1): inactive | outcome (NIH3T3): inactive

NCc1c[nH]c(=S)n1[C@@H]1CCc2c(F)cc(F)cc2C1
outcome (CRL-7250): inactive | max response (HaCat): 3.97% | max response (KB-3-1): -4.38% | max response (NIH3T3): -1.29%

CN1CCC(Nc2nc(Nc3ccc(Oc4ccccc4)cc3)c3c(=O)[nH]cc(Br)c3n2)CC1
Potency (HEK293): 2.31 µM (active) | Potency (HaCat): 4.11 µM (active) | Potency (KB-3-1): 5.8 µM (active)

CCC[C@@H]1O[C@@H]2C[C@H]3[C@@H]4CCC5=CC(=O)C=C[C@]5(C)[C@H]4[C@@H](O)C[C@]3(C)[C@]2(C(=O)CO)O1
max response (CRL-7250): 0.403% | outcome (KB-3-1): inactive | max response (NIH3T3): -20.8%

COc1ccc(C2=N[C@@H](c3ccc(Cl)cc3)[C@@H](c3ccc(Cl)cc3)N2C(=O)N2CCNC(=O)C2)c(OC(C)C)c1
max response (HEK293): -29% | max response (HaCat): -13.8% | max response (KB-3-1): 6.36%

Cc1cc(N(C)C)ccc1-c1nc2ccc(-c3nc4ccc(N5CCN(C)CC5)cc4[nH]3)cc2[nH]1
Potency (HEK293): 8.2 µM (active) | max response (HaCat): -16.4% | Potency (KB-3-1): 23.1 µM (active)

COc1ccc(C(=O)C2CCN(CC(=O)N(Cc3nc4c(c(=O)[nH]3)COCC4)CC3CC3)CC2)cc1
max response (HEK293): -4.04% | max response (HaCat): -5.45% | max response (KB-3-1): 9.05%

C=C(C)C(=O)OC1CC2(C)OC(=CC2=O)C(=C)CC2OC(=O)C(COC)C12 (stereo not drawn)
Potency (HEK293): 7.18 µM (active) | max response (HaCat): -21.9% | max response (KB-3-1): -15.6%

CC(C)(C(=O)NCC(F)(F)C(F)(F)F)C(=O)NC1C(=O)Nc2ccccc2-c2ccccc21 (stereo not drawn)
Potency (HEK293): 5.8 µM (active) | Potency (HaCat): 16.4 µM (active) | Potency (KB-3-1): 18.4 µM (active)

CC(=O)c1cc(C(=O)N[C@@H](C)Cn2ccc(-c3ccc(C#N)c(Cl)c3)n2)[nH]n1
Potency (HEK293): 23.1 µM (active) | max response (HaCat): -24.9% | max response (KB-3-1): -26.1%

C=C1C(=O)O[C@H]2C1[C@H](OC(=O)/C(=C/CO)COC(=O)/C(C)=C/CO)CC(=C)[C@@H]1CC(=O)[C@@H](C)[C@@H]12 (stereo partly drawn)
Potency (HEK293): 11.2 µM (active) | max response (HaCat): -52.7% | max response (KB-3-1): -3.1%

CNCc1ccc(-c2cc(-c3nc(-c4ccc(S(=O)(=O)C(C)C)cc4)cnc3N)on2)cc1
Potency (HEK293): 1.16 µM (active) | max response (HaCat): -11.6% | Potency (KB-3-1): 1.3 µM (active)

Cn1nnc(-c2ccc(-c3ccc(N4C[C@H](COP(=O)(O)O)OC4=O)cc3F)cn2)n1
Potency (HEK293): 0.58 µM (active) | max response (HaCat): 0.171% | max response (KB-3-1): -33%

CC1CCC2(OC1)OC1CC3C4CCC5C[C@@H](O[C@@H]6O[C@H](CO[C@@H]7OC[C@@H](O)[C@H](O)[C@H]7O)[C@H](O)[C@H](O)[C@H]6O)CC[C@]5(C)C4CC[C@]3(C)C1C2C (stereo partly drawn)
max response (CRL-7250): -3.87% | max response (KB-3-1): 9.78% | outcome (NIH3T3): inactive | outcome (HEK293T): inactive [at 17.4 µM]

CCN(CC)Cc1ccc(C(=O)N(CCc2ccccc2OC)[C@@H]2CCNC2)cc1
Potency (HEK293): 5.63 µM (active) | max response (HaCat): -4.71% | Potency (KB-3-1): 3.99 µM (active) | Potency (NIH3T3): 2.52 µM (active)

O=C(CC1C(=O)Nc2ccccc21)OC[C@H]1O[C@@H](OCCc2ccc(O)cc2)[C@H](O)[C@@H](O)[C@@H]1O (stereo partly drawn)
max response (HEK293): 1.16% | max response (HaCat): -16.5% | outcome (KB-3-1): inactive | max response (NIH3T3): -0.494%
